A short description of test [1]: reducers of endogenous Her2 protein level, primary screen, SKBR3 breast tumor cells, AlphaScreen, ATP viability (AID 461;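 active = Her2 level under about 52% in both replicate screens, with viability over 70% of control, limit read from the data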;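 for Her2 level: lower value means less Her2 protein in the cells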;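 for viability: percent of carrier control wells set as 100% viability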). Conditions: 18-24 h, measured here: SKBR3 viability, ATP luminescence, at 10 µM.
The target in test [2] is Receptor tyrosine-protein kinase erbB-2 (Homo sapiens) (UniProt P04626). The description is as above. Conditions: 18-24 h, at 10 µM, stronger effect = lower value.
Receptor tyrosine-protein kinase erbB-2 (Homo sapiens), sequence (P04626 whole entry, looked up): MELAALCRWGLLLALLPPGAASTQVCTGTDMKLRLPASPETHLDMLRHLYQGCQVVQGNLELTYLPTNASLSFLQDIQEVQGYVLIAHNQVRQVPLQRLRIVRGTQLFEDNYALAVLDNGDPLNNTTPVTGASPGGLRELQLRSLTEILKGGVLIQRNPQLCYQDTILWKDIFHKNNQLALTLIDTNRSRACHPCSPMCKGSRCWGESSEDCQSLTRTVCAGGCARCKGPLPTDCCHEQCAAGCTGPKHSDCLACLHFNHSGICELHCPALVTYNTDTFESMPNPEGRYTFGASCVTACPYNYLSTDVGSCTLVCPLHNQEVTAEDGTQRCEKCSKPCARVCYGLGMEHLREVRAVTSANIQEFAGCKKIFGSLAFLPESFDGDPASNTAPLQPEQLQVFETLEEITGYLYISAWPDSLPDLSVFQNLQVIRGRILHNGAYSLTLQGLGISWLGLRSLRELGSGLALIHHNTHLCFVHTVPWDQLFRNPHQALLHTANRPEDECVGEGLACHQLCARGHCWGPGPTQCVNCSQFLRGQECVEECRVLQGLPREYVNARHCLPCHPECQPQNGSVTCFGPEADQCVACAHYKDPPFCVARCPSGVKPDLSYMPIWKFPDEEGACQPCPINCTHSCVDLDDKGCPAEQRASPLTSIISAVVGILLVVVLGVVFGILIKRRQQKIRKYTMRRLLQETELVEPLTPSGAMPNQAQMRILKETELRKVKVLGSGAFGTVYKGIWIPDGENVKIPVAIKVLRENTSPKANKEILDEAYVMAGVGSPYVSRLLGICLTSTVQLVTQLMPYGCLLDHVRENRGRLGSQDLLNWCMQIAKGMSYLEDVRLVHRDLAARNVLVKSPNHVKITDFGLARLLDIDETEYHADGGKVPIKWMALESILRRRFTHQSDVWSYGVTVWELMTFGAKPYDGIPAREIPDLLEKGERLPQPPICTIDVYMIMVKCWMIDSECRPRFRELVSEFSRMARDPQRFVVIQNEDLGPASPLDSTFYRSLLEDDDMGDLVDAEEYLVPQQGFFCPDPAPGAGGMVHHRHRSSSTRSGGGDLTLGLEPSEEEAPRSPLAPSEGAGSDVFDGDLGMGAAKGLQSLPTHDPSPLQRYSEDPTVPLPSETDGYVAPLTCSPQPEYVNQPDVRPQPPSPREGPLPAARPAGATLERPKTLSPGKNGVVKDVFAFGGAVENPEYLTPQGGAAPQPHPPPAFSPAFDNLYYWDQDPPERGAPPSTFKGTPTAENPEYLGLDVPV
Test [3] in a line: SK-BR-3 cell growth inhibitors, pilot screen, 24 h, human (AID 572;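 active = viability at or below 10% of carrier control in both of two separate runs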;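 note: compound exposure lasted between 18 and 24 h rather than exactly 24 h; 100% = carrier-treated control wells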). The conditions noted are these: SK-BR-3 viability, CellTiter-Glo luminescence, at 10 µM, stronger effect = lower value.
Test [4] in a line: HUVEC growth inhibition – cell-based, human, primary screen (AID 575;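 active = viability at or below 30% in both replicate assays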;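 note: 100% = median of untreated cell wells with 0.1% DMSO on each plate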). The conditions noted are these: HUVEC proliferation, CellTiter-Glo luminescence, 72 h; at 10 µM; stronger effect = lower value.
Test [5] is described as follows: growth inhibitors of H69AR lung tumor, primary screen, human, duplicate replicates (AID 580;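 active = viability at or under a set limit in both replicates, limit being median viability minus 3 SD, cut at about 48% in these data, passing the limit was not always enough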;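 note: 100% = mean luminescence of untreated wells and 0% = no signal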). The conditions noted are these: H69AR lung tumor cells viability, ATP luminescence, 72 h; at 10 µM; stronger effect = lower value.
Test [6] in a line: reversal of MRP1-mediated doxorubicin resistance, pilot screen, H69AR cells, doxorubicin co-treatment (AID 601;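 active = viability loss from added drug above about 55%, and viability with drug at most 40%, in both replicates, limit read from the data, passing the limit was not always enough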). The conditions noted are these: CellTiter-Glo, 72 h, at 10 µM; for differential viability (reversal): stronger effect = higher value.
The nature of test [7]: 384-well plate pilot, post-Golgi transport modulator project, inhibition of yeast transport mutant growth (AID 636; in the data active = inhibition above about 31%). Conditions: absorbance 615 nm, about 18 h, stronger effect = higher value.
Test [8] is described as follows: growth suppression of yeast trafficking mutant, preliminary HTS, modulators of trafficking downstream of Golgi apparatus project, 1536-format plate, OD 615 nm (AID 637; in the data active = inhibition above about 30%). The conditions noted are these: yeast transport mutant growth, absorbance 615 nm, 18 h; stronger effect = higher value.
Test [9] is described as follows: OD615 S. cerevisiae growth inhibition, permissive medium, pilot counter-assay, permissive growth control for S. cerevisiae lifespan shortening project (AID 705). Conditions: OD615, 24 h, at 10 µM, stronger effect = higher value.
Test [10] can be described thus: Restrictive medium S. cerevisiae growth inhibition, OD615, pilot screen of yeast lifespan reduction project, restrictive growth control (AID 706;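 active = growth inhibition above a set limit, 3 SD over mean compound inhibition, in both replicates, cut at about 43% in these data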;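 note: modified DeaD lifespan yeast strain shifted to restrictive glucose medium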). Conditions: OD615, 48 h, at 10 µM, stronger effect = higher value.
Test [11] can be described thus: viability gain of MRP-1-high H69AR cells under doxorubicin, pilot screen, MRP-1 activator project, CellTiter-Glo, duplicate (AID 807;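 active = viability increase at or above a cutoff of the median across tested compounds plus 3 SD, cut at about 8.5% in these data, passing the limit was not always enough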;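 note: compound pretreatment 18-22 h then 72 h combined with doxorubicin; 0% = doxorubicin alone and 100% = vehicle without doxorubicin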). Conditions: H69AR viability with doxorubicin, CellTiter-Glo luminescence; at 10 µM; stronger effect = higher value.
Test [12] is described as follows: growth suppression of beta-catenin knockout HCT116, pilot screen, human colon tumor cells (AID 823;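 active = cell viability at or below a set limit in both duplicate runs, the limit being the all-compound median minus 4 SD, cut at about 23% in these data, passing the limit was not always enough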;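 note: 0% = wells killed by 20 µM Hyamine and 100% = untreated DMSO cell wells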). The conditions noted are these: CellTiter-Glo, 60 h, at 10 µM, stronger effect = lower value.
A short description of test [13]: growth suppression of PTEN-deleted HCT116, pilot screen, cell-based, HCT116 clonal line, CellTiter-Glo (AID 824;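 active = viability at or below 27.92% in each of two runs, the all-compound median minus 4 SD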;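 note: 0% = 20 µM Hyamine control and 100% = vehicle cell control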). Conditions: 60 h, at 10 µM, stronger effect = lower value.
Test [14] can be described thus: inhibitors of the yeast RAM network, pilot screen, dse1pr::URA3 reporter, 5-FOA selection (AID 869;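 active = inhibition over a set limit, the all-compound mean plus 3 SD, in both replicate runs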;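 note: 0% = DMSO wells with no growth and 100% = 10 µM 1-NA-PP1 with full growth; RAM network block rescues cells from 5-FOA so hits raise OD615 growth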). Conditions: S. cerevisiae dse1pr::URA3 5-FOA growth, OD615, 2 d; at 10 µM; stronger effect = higher value; strain carries analog-sensitive mutant Cbk1 kinase.
Test [15] is described as follows: RAM signaling pathway blockade in yeast – S. cerevisiae, Pdr1DBD-CYC8 efflux-inhibited sensitized strain, primary screen (AID 1298;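 active = RAM network inhibition above 8.4% in each of two replicates, 3 SD over the compound average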;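 note: 0% = DMSO untreated cells without growth and 100% = 10 µM 1-NA-PP1 full growth; higher means more yeast growth rescued from 5-FOA killing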). The conditions noted are these: S. cerevisiae cbk1-as DSE1-URA3 strain, 5-FOA growth OD615, 2 d; at 50 µM; stronger effect = higher value.
The mark [16] stands for this setting: H69AR cells + 2 uM doxorubicin, measured here: viability with 2 uM doxorubicin, stronger effect = lower value.
Where [17] appears, read: H69AR cells, compound alone cytotoxicity.

Results filed as inconclusive are left out. Calls of active or inactive are those of the source.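 Rule for the calls, unless noted: active = growth inhibition above 25% in both replicates, a cutoff set 3 SD above the mean; inconclusive = above 25% in only one replicate; inactive = the rest.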

Regarding `COC(=O)Cn1c(=O)c2c(nc3n2CC(C)CN3c2ccc(C)c(C)c2)n(C)c1=O` (stereo not given), the viability was 90.5% in test [1]; 90.5% (inactive) in test [3]; 93.2% (inactive) in test [4]; 85.5% (inactive) in test [5]; 69.7% in [6] (setting [16]); 85.5% in [6] (setting [17]). The viability in [12] is 97.9% (inactive); in test [13], 91.1% (inactive). Also, in test [2], the Her2 level is 89% (inactive). Moreover, the differential viability (reversal) in [6] (H69AR cells + 2 uM doxorubicin) was 15.8% (inactive). Besides, the figures for the inhibition in test [7], in test [8] and in test [14] were -9.47% (inactive), -3.5% (inactive) and 1.25% (inactive), respectively. The results for the growth inhibition in [9] and in [10] were -5.87% (inactive) and 0.135% (inactive), respectively. Also, the viability increase in test [11] was -0.75% (inactive). Moreover, the RAM network inhibition in test [15] is 4.14% (inactive).
For `CC1=C(C(=O)OC(C)C)C(c2ccccn2)n2ncnc2N1` (stereo not given), the viability in test [1] was 108%; in test [3] it was 108% (inactive); in test [4], 89.5% (inactive); in test [5], 98.1% (inactive); in test [6] (setting [16]), 92.1%; in [6] (setting [17]), 98.1%. Further, the viability is 106% (inactive) in test [12] and 99.5% (inactive) in test [13]. Moreover, the Her2 level in test [2] is 113% (inactive). Besides, the differential viability (reversal) in test [6] (H69AR cells + 2 uM doxorubicin) was 6.04% (inactive). The inhibition in [7] was -3.2% (inactive); in test [8] it was 0.83% (inactive); in [14], 2.84% (inactive). Also, the figures for the growth inhibition in test [9] and in test [10] were -5.88% (inactive) and -3.54% (inactive), respectively. Besides, the viability increase in test [11] is -0.55% (inactive). Further, in test [15], the RAM network inhibition is 7.35% (inactive).
As for `CCN1CCN(Cc2nc3c(c(=O)n(C)c(=O)n3C)n2CC(=O)c2ccccc2)CC1`, the viability was 100% in [1]; 100% (inactive) in [3]; 95.5% (inactive) in test [4]; 98.5% (inactive) in test [5]; 95.8% in test [6] (setting [16]); 98.5% in test [6] (setting [17]). Further, the values for the viability in test [12] and in test [13] were 100% (inactive) and 105% (inactive), respectively. Moreover, the Her2 level in test [2] is 108% (inactive). For the same molecule, in [6] (H69AR cells + 2 uM doxorubicin), the differential viability (reversal) was 2.67% (inactive). Moreover, the inhibition in test [7] was -4.13% (inactive); in [8] it was -0.33% (inactive); in test [14], 1.33% (inactive). Also, the growth inhibition in [9] is 5% (inactive); in [10], -14% (inactive). For the same molecule, the viability increase in test [11] was -1.56% (inactive). Moreover, the RAM network inhibition in test [15] was 3.98% (inactive).
For `CC1=C(C(N)=O)C(c2ccccn2)n2nc(-c3ccccc3Cl)nc2N1` (stereo not given), the viability in test [1] was 98%; in [3] it was 98% (inactive); in [4], 103% (inactive); in test [5], 91.6% (inactive); in test [6] (setting [16]), 85.4%; in test [6] (setting [17]), 91.6%. Moreover, the viability is 101% (inactive) in test [12] and 91.7% (inactive) in [13]. In test [2], the Her2 level is 114% (inactive). For the same molecule, in test [6] (H69AR cells + 2 uM doxorubicin), the differential viability (reversal) is 6.15% (inactive). For the same molecule, the inhibition in test [7] is -2% (inactive); in test [8] it was -4.17% (inactive); in test [14], 1% (inactive). In addition, the growth inhibition in test [9] is -13.8% (inactive); in test [10], -3.02% (inactive). For the same molecule, in [11], the viability increase was -2.25% (inactive). Moreover, the RAM network inhibition in [15] is 3.22% (inactive).
Turning to `CCOC(=O)c1cc2c(=O)n3ccccc3nc2n(Cc2ccccc2)c1=N`, the viability in [1] was 77%; in test [3], 77% (inactive); in test [4] it was 84.2% (inactive); in [5], 83.8% (inactive); in test [6] (setting [16]), 88.3%; in test [6] (setting [17]), 83.8%. The figures for the viability in test [12] and in test [13] were 77.1% (inactive) and 71.1% (inactive), respectively. For the same molecule, the Her2 level in test [2] is 75.5% (inactive). Also, the differential viability (reversal) in [6] (H69AR cells + 2 uM doxorubicin) is -4.5% (inactive). The inhibition in test [7] is -4.86% (inactive); in test [8], -3.28% (inactive); in [14], 2.4% (inactive). Further, the growth inhibition is -1.11% (inactive) in test [9] and -8.62% (inactive) in [10]. For the same molecule, in test [11], the viability increase was -3.3% (inactive). The RAM network inhibition in [15] was 0.09% (inactive).

For the origin of these results see PubChem BioAssay.
